From PubChem BioAssay (Tox21)
Inconclusive results are not listed. Values without a mark were called inactive. Calls come from the whole dose curve; as a rule, active = well fitted activation curve with a large enough effect in the signal ratio in the repeat runs (not every such curve was filed as active); inconclusive = weak or mixed curves; inactive = flat fitted curve, though single readings scatter; the % refers to the signal ratio.

assay: qHTS assay to identify small molecule agonists of the TGF-beta/Smad signaling pathway (AID 1346859); conditions: SBE-bla HEK293T, TGF-beta/Smad beta-lactamase reporter, 5 h; series mostly up to 76.8 µM; activation: at the top concentration
Description: U.S. Tox21 Program National Center for Advancing Translational Sciences [NCATS] NIH Chemical Genomics Center [NCGC] U.S. Environmental Protection Agency [EPA] National Institutes of Environmental Health Sciences [NIEHS] National Toxicology Program [NTP] U.S. Food and Drug Administration [FDA] Tox21 Assay Overview: Transforming growth factor beta (TGF-beta) superfamily consists of a large number of structurally related dimeric proteins that act as hormones or local mediators in regulating a wide range of biological functions. This superfamily includes TGF-betas themselves, the bone morphogenetic proteins (BMPs) and the activins. These ligands induce oligomerization of serine/threonine receptor kinases and phosphorylate the cytoplasmic signaling molecules of Smad protein family. CellSensor SBE-bla HEK 293T cell line (Life Technologies, Carlsbad, CA), responsive to TGF-beta was used to screen Tox21 10K compound library for identification of agonists/antagonists of the Smad signaling pathway. This cell line contains a beta-lactamase reporter gene under control of the Smad binding element (SBE) stably integrated into HEK 293T cells.
Tox21 Assay Protocol Summary: SBE-bla HEK 293T cells were dispensed at 4,000/well in 6 uL of assay medium into black wall/clear-bottom 1536-well plates using a Multidrop Combi (ThermoFisher Scientific, Waltham, MA) dispenser. After the assay plates were incubated at 37 C and 5% CO2 for an overnight, 23 nL of compounds dissolved in DMSO, positive controls or DMSO only was transferred to the assay plate by a Pintool station (Kalypsys, San Diego, CA). The assay plates were incubated at 37 C and 5% CO2 for 5 hr. One uL of LiveBLAzer B/G FRET substrate (Life Technologies) was added using a Flying Reagent Dispenser (Aurora Discovery, San Diego, CA) and the plates were incubated at room temperature for 2 hr. Fluorescence intensity (405 nm excitation, 460 nm and 530 nm emissions) was measured using an Envision plate reader (PerkinElmer, Shelton, CT).
% is set by controls: 0 for no effect and ±100 for the full control effect.

Row | SMILES | activation
1 | CCC(C)(CCC(C)C)C(=O)[O-].CCC(C)(CCC(C)C)C(=O)[O-].[Zn+2] (stereo not given) | 0.411%
2 | O=c1cc(O)c(Cl)c[nH]1 | -0.287% [at 35.3 µM]
3 | c1ccc(CNc2ncnc3nc[nH]c23)cc1 | -1.02%
4 | CC(=O)OC[C@H]1O[C@@H](OC(C)=O)[C@H](OC(C)=O)[C@@H]1OC(C)=O | 0.532% [at 35.3 µM]
5 | C=CCOc1c(Br)cc(C(C)(C)c2cc(Br)c(OCC=C)c(Br)c2)cc1Br | 0.786% [at 35.3 µM]
6 | CCCCC(CC)COC(=O)c1ccccc1 (stereo not given) | 7.69%
7 | NS(=O)(=O)c1cc2c(cc1Cl)NC(CC1CCCC1)NS2(=O)=O (stereo not given) | 4.68% [at 35.3 µM]
8 | CN(C)CCOCCN(C)CCO | 0.712%
9 | O=[Si]=O | 3.86%
10 | CC(C)COC(=O)CCCCC(=O)OCC(C)C | -0.899%
11 | SCCSCCS | 3.32%
12 | CCCCCCCCCCCCC1CO1 (stereo not given) | 0.141%
13 | C/C=C(\C)C(=O)OCC/C=C\CC | 5.48%
14 | CC(C)c1ccccc1O | 0.728%
15 | CC(=O)N(CC(O)CO)c1c(I)c(C(=O)NCC(O)CO)c(I)c(C(=O)NCC(O)CO)c1I (stereo not given) | 0.491% [at 35.3 µM]
16 | CN[C@@H]1[C@H](O)[C@H](NC)[C@H]2O[C@@]3(O)C(=O)C[C@@H](C)O[C@H]3O[C@@H]2[C@H]1O | -2.07% [at 35.3 µM]
17 | Cc1ncc([N+](=O)[O-])n1CC(O)CCl (stereo not given) | 0.835% [at 35.3 µM]
18 | CCCCCCCCCOCC1CO1 (stereo not given) | 1.21%
19 | Nc1ccc(C(=O)OCC(O)CO)cc1 (stereo not given) | -3.48% [at 35.3 µM]
20 | CCC(O)C(C)(C)C (stereo not given) | 0.109%

Row | SMILES | activation
21 | CCCCOC(=O)C(C)OC(=O)CCC (stereo not given) | -0.0247%
22 | O=CN1CCOCC1 | 4.81%
23 | O=S(=O)(O)SSS(=O)(=O)O | -2.05%
24 | CC(C)(c1ccc(Oc2ccc3c(c2)C(=O)OC3=O)cc1)c1ccc(Oc2ccc3c(c2)C(=O)OC3=O)cc1 | 10.2%
25 | Cc1c(C(C)C)c(=O)n(-c2ccccc2)n1C | 1.53% [at 35.3 µM]
26 | CNCc1ccccc1 | -0.709% [at 35.3 µM]
27 | CCC(CO)CO | 1.22%
28 | CCCCCC1Nc2cc(C(F)(F)F)c(S(N)(=O)=O)cc2S(=O)(=O)N1 (stereo not given) | -5.48% [at 35.3 µM]
29 | O=C(O)c1ccccc1C(=O)Nc1ccc(S(=O)(=O)Nc2nccs2)cc1 | -2.39% [at 35.3 µM]
30 | O=C(Oc1ccccc1C(=O)O)c1ccccc1O | 0.447% [at 35.3 µM]
31 | CC(C)COC(=O)CC(C(=O)OCC(C)C)S(=O)(=O)O (stereo not given) | 1.85%
32 | O=C(O)/C=C/c1ccccc1 | 0.205%
33 | CCC1COC(=O)O1 (stereo not given) | 2.83%
34 | Nc1ccc(S(=O)(=O)Nc2ccccn2)cc1 | -0.981% [at 35.3 µM]
35 | O=C1OC(=O)c2ccccc21 | -0.367%
36 | CC(C)SCc1ccco1 | -0.482% [at 35.3 µM]
37 | CCCC(C)CC (stereo not given) | 3.21%
38 | Cc1ccc(C(=O)C(=O)O)cc1C | -2.43% [at 35.3 µM]
39 | OCCCCCCCl | 0%
40 | O=c1[nH]c(=O)c2[nH]c(=O)[nH]c2[nH]1 | -2.44% [at 6.97 µM]
